Reference: PubChem BioAssay (NCI)
This is part of a sample that, as a whole, favours compounds with a hit. Of some 83,000 tested, about 20% had one in any assay.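 Interpretation: 100, growth as untreated; towards 0, rising growth inhibition; 0, no net growth; 0 to -100, cell death. Compounds scoring below 10 were considered active.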 Activity calls are given as the source filed them.

Tests used:
Experiment in all cases: NCI-60 one-dose screen, 48 h (100 = growth as untreated, 0 = no growth, -100 = all killed)
SK-MEL-2 melanoma = conditions: 10 µM unless noted
EKVX NSCLC = conditions: 10 µM unless noted
SN12C renal = conditions: 10 µM unless noted
UO-31 renal = conditions: 10 µM unless noted
TK-10 renal = conditions: 10 µM unless noted
ACHN renal = conditions: 10 µM unless noted
CAKI-1 renal = conditions: 10 µM
CCRF-CEM leukemia = conditions: 10 µM unless noted
A498 renal = conditions: 10 µM unless noted
MOLT-4 leukemia = conditions: 10 µM unless noted

Measured: growth

CCCCCCNC(=O)Oc1ccc(/C(=C(/C)c2ccc(Cl)cc2)c2ccc(OCCN3CCCC3)cc2)cc1
active: CCRF-CEM leukemia 4.42%
inactive: SK-MEL-2 melanoma 78% | EKVX NSCLC 53.4% | SN12C renal 50.4% | UO-31 renal 18.1% | TK-10 renal 86% | ACHN renal 37.5% | CAKI-1 renal 55.3%

COc1ccc2c(c1)oc1c3[nH]c4ccccc4c3c3c(c21)C(=O)N(O)C3=O
active: A498 renal -1.48% | MOLT-4 leukemia -2.02%
inactive: SK-MEL-2 melanoma 70.8% | EKVX NSCLC 92.5% | SN12C renal 40.5% | UO-31 renal 22.4% | TK-10 renal 119% | ACHN renal 11.5% | CAKI-1 renal 19.6%

O=C(NNc1nc2cc(F)ccc2n2cncc12)c1cnccn1
inactive: SK-MEL-2 melanoma 36% | EKVX NSCLC 20.3% | SN12C renal 34.2% | UO-31 renal 11.7% | TK-10 renal 44% | CCRF-CEM leukemia 14.4%
active: ACHN renal 9.12% | CAKI-1 renal 7.86% | MOLT-4 leukemia 6.82%

CC(=O)Nc1cccc(-n2cnc3cc(-c4ccc(O)cc4)ccc32)c1
active: A498 renal -32.6%
inactive: SK-MEL-2 melanoma 29.2% | EKVX NSCLC 56.6% | SN12C renal 38.1% | UO-31 renal 28.1% | TK-10 renal 72.6% | ACHN renal 33% | CAKI-1 renal 23.3% | MOLT-4 leukemia 21.5%

N#Cc1c(NC(=O)c2ccccc2C(F)(F)F)sc2c1CCC(=O)C2
inactive: SK-MEL-2 melanoma 12.2% | EKVX NSCLC 12.4% | SN12C renal 14.5% | TK-10 renal 35.1% | A498 renal 81.8% | CCRF-CEM leukemia 13% | MOLT-4 leukemia 11.2%
active: UO-31 renal -25.2% | ACHN renal -32.8% | CAKI-1 renal -11.1%

COc1ccc([C@H]2c3[nH]c4ccccc4c3C[C@@H]3C(=O)N(C4CCN(Cc5ccccc5)CC4)CC(=O)N23)c(OC)c1
inactive: SK-MEL-2 melanoma 103% | EKVX NSCLC 64.5% | SN12C renal 75.6% | UO-31 renal 42.6% | TK-10 renal 103% | ACHN renal 76% | CAKI-1 renal 56.4% | A498 renal 93.8% | MOLT-4 leukemia 45.1%

C/C(=N/Nc1nc(N/N=C(/C)c2ccc([N+](=O)[O-])cc2)nc(N2CCOCC2)n1)c1ccc([N+](=O)[O-])cc1
inactive: SK-MEL-2 melanoma 96.4% | EKVX NSCLC 68.1% | SN12C renal 73.7% | UO-31 renal 80.8% | TK-10 renal 127% | ACHN renal 66.1% | CAKI-1 renal 77.9% | CCRF-CEM leukemia 61.6% | MOLT-4 leukemia 78.9%

O=C1[C@H]2Cc3c([nH]c4ccccc34)[C@@H](c3c(Cl)cccc3Cl)N2C(=O)CN1C1CCN(Cc2ccccc2)CC1
inactive: SK-MEL-2 melanoma 114% | EKVX NSCLC 96.2% | SN12C renal 73.3% | UO-31 renal 75.9% | TK-10 renal 46.2% | ACHN renal 93% | CAKI-1 renal 67.6% | A498 renal 102% | MOLT-4 leukemia 20%

O=C1c2c(c3c4cccnc4[nH]c3c3ccc4ccccc4c23)C(=O)N1CCN1CCCCC1
active: MOLT-4 leukemia 6.84%
inactive: SK-MEL-2 melanoma 114% | EKVX NSCLC 78% | SN12C renal 45.2% | UO-31 renal 36.9% | TK-10 renal 104% | ACHN renal 20% | CAKI-1 renal 22.8% | A498 renal 80.1% | CCRF-CEM leukemia 17.9%

CCOC(=O)C1=C(C)Nc2nnc(Nc3ccccc3)n2C1c1ccccc1 (centres undefined)
inactive: SK-MEL-2 melanoma 99.7% | EKVX NSCLC 69% | SN12C renal 30.5% | UO-31 renal 69.5% | TK-10 renal 81.8% | ACHN renal 14.7% | CAKI-1 renal 69% | CCRF-CEM leukemia 69.5%

COc1ccc(C(=O)n2cc(C=O)c3ccccc32)cc1
inactive: SK-MEL-2 melanoma 104% | EKVX NSCLC 97.6% | SN12C renal 94.7% | UO-31 renal 70.9% | TK-10 renal 123% | ACHN renal 92.4% | CAKI-1 renal 85% | A498 renal 122% | MOLT-4 leukemia 101%

N#Cc1c(-c2ccccc2)cc(-c2c[nH]c3ccccc23)nc1-c1c[nH]c2ccccc12
inactive: SK-MEL-2 melanoma 97.7% | EKVX NSCLC 83.1% | SN12C renal 95.6% | UO-31 renal 68.3% | TK-10 renal 124% | ACHN renal 96.4% | CAKI-1 renal 87.3% | A498 renal 98.7% | MOLT-4 leukemia 102%

Cc1cc(Cl)cc(NS(=O)(=O)c2ccc(-c3cnc(C4CC4)o3)cc2)c1
inactive: SK-MEL-2 melanoma 78.1% | EKVX NSCLC 39.4% | SN12C renal 39.6% | UO-31 renal 43.8% | TK-10 renal 83.5% | ACHN renal 46.1% | CAKI-1 renal 37.1% | CCRF-CEM leukemia 18.6% | MOLT-4 leukemia 25.9%

NC(=O)C(=Cc1ccc(Cl)cc1)C(N)=O
inactive: SK-MEL-2 melanoma 87.3% | EKVX NSCLC 59.8% | SN12C renal 45.3% | UO-31 renal 57.6% | TK-10 renal 67.9% | ACHN renal 59.4% | CAKI-1 renal 49.2% | CCRF-CEM leukemia 57% | MOLT-4 leukemia 74.6%

C#CCOc1ccc(C(Nc2ccc(Cl)cc2)c2nnnn2C2CCCCC2)cc1 (centres undefined)
inactive: SK-MEL-2 melanoma 91.4% | EKVX NSCLC 53.9% | SN12C renal 85.9% | UO-31 renal 64.9% | TK-10 renal 95% | ACHN renal 96.2% | CAKI-1 renal 50.3% | CCRF-CEM leukemia 91% | MOLT-4 leukemia 72.5%

COC(=O)[C@@]1(C)CC[C@]2(C)CC[C@]3(C)C(=CC(=O)[C@@H]4[C@@]5(C)Cc6c(n(CC#CCN7CCN(C)CC7)c7ccccc67)C(C)(C)[C@@H]5CC[C@]43C)[C@@H]2C1
inactive: SK-MEL-2 melanoma 101% | EKVX NSCLC 92.4% | SN12C renal 73.5% | UO-31 renal 65.7% | TK-10 renal 119% | ACHN renal 89.4% | CAKI-1 renal 64.7% | A498 renal 112% | CCRF-CEM leukemia 48% | MOLT-4 leukemia 16.9%

COc1ccc(N)cc1C(=O)Nc1cccc(-c2cc(=O)c3c(OC)c(OC)c(OC)cc3o2)c1
inactive: SK-MEL-2 melanoma 89.1% | EKVX NSCLC 84.8% | SN12C renal 49.7% | UO-31 renal 29.4% | TK-10 renal 81.5% | ACHN renal 52.3% | CAKI-1 renal 43.1% | A498 renal 63.1% | MOLT-4 leukemia 48.2%

CCOC(=O)/C=c1\sc2n(c1=O)C1C(NN=2)N(CC)C(=O)N1CC (centres undefined)
inactive: SK-MEL-2 melanoma 76.7% | EKVX NSCLC 81.9% | SN12C renal 71.9% | UO-31 renal 56.2% | TK-10 renal 81.3% | ACHN renal 44.5% | CAKI-1 renal 51.3% | CCRF-CEM leukemia 53.4%

CNC(=O)c1cc(Oc2ccc3nc(NC(=O)c4ccc(CN5CCN(C)CC5)c(C(F)(F)F)c4)sc3c2)ccn1
inactive: SK-MEL-2 melanoma 98.7% | EKVX NSCLC 59.3% | SN12C renal 76.4% | UO-31 renal 58.5% | TK-10 renal 104% | ACHN renal 76.9% | CAKI-1 renal 53.3% | A498 renal 80.3% | MOLT-4 leukemia 39.2%

CCOC(=O)C1=C(C)Nc2nc3ccccc3n2C1c1ccccc1 (centres undefined)
inactive: SK-MEL-2 melanoma 102% | EKVX NSCLC 94.4% | SN12C renal 92.9% | UO-31 renal 84.9% | TK-10 renal 114% | ACHN renal 73.7% | CAKI-1 renal 90.6% | CCRF-CEM leukemia 94% | MOLT-4 leukemia 97.8%

O=C(COc1ccc(/C=C2\SC(=O)NC2=O)cc1)Nc1ccc(C(=O)/C=C/c2cc3ccccc3nc2Cl)cc1
inactive: SK-MEL-2 melanoma 91% | EKVX NSCLC 73.1% | SN12C renal 87.5% | UO-31 renal 57.6% | TK-10 renal 89.8% | ACHN renal 85.1% | CAKI-1 renal 59.2% | A498 renal 80.7% | MOLT-4 leukemia 42.8%

COc1ccc(/C=N/Nc2nc(N/N=C/c3ccc(OC)cc3O)nc(N3CCOCC3)n2)c(O)c1
inactive: SK-MEL-2 melanoma 82.6% | EKVX NSCLC 46.6% | SN12C renal 75.1% | UO-31 renal 11.2% | TK-10 renal 78.1% | ACHN renal 27.9% | CAKI-1 renal 37.9% | A498 renal 66.8% | MOLT-4 leukemia 35.3%

Cc1ccc(-c2nnc3sc(C4=Cc5ccccc5OC=C4)nn23)cc1
inactive: SK-MEL-2 melanoma 104% | EKVX NSCLC 99.4% | SN12C renal 97.3% | UO-31 renal 87.3% | TK-10 renal 89.1% | ACHN renal 105% | CAKI-1 renal 79.6% | A498 renal 61.6% | CCRF-CEM leukemia 105% | MOLT-4 leukemia 82.8%

Cc1ccc(S(=O)(=O)N/N=C/c2cn(-c3ccc(F)cc3)nc2-c2ccc(S(C)(=O)=O)cc2)cc1
inactive: SK-MEL-2 melanoma 102% | EKVX NSCLC 96.6% | SN12C renal 99.8% | UO-31 renal 89.8% | TK-10 renal 103% | ACHN renal 102% | CAKI-1 renal 98% | A498 renal 87.5% | CCRF-CEM leukemia 103% | MOLT-4 leukemia 106%

COc1ccc(/C=C/C(=O)c2nnn(-c3ccc(Br)cc3)c2C)cc1OC
inactive: SK-MEL-2 melanoma 88.6% | EKVX NSCLC 62.3% | SN12C renal 80.2% | UO-31 renal 66.7% | TK-10 renal 95.4% | ACHN renal 86% | CAKI-1 renal 83.4% | CCRF-CEM leukemia 66.4% | MOLT-4 leukemia 78.4%

CCOC(=O)c1c(NCC(=O)Nc2cccc([N+](=O)[O-])c2)sc2c1CCCC2
active: SK-MEL-2 melanoma -43.2% | EKVX NSCLC -22.7% | SN12C renal -28.9% | UO-31 renal -17.7% | TK-10 renal -33.2% | ACHN renal -60.9% | CAKI-1 renal -20.2% | CCRF-CEM leukemia 8.8% | MOLT-4 leukemia 5.22%

O=C(Nc1cccc(Cl)c1)Nc1nc2ccc(-c3cccc4ccccc34)cc2s1
inactive: SK-MEL-2 melanoma 82.6% | EKVX NSCLC 56.4% | SN12C renal 53% | UO-31 renal 47.4% | TK-10 renal 74.7% | ACHN renal 40.3% | CAKI-1 renal 37.9% | CCRF-CEM leukemia 40.4% | MOLT-4 leukemia 41.5%

COc1ccc2c(c1)c(-c1nnc(N)nc1-c1cn(C)c3ccccc13)cn2C
inactive: SK-MEL-2 melanoma 95.2% | EKVX NSCLC 92.7% | SN12C renal 93.2% | UO-31 renal 70.8% | TK-10 renal 94.1% | ACHN renal 94.5% | CAKI-1 renal 75.7% | CCRF-CEM leukemia 93.9% | MOLT-4 leukemia 94.4%
